The values that follow come from PubChem BioAssay (NCI).

Assay [1] is described as follows: NCI Yeast Anticancer Drug Screen. Data for the rad50 strain (AID 155).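 Further: 0% = growth of vehicle-only cultures of the same strain.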 The note with it: S. cerevisiae rad50 strain growth inhibition; at 50.0 µM; active compounds read high. A digest of the protocol:
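Compounds were tested on a yeast strain with an engineered DNA damage repair alteration; the reported value is growth inhibition normalised to vehicle treatment.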

A short description of assay [2]: NCI Yeast Anticancer Drug Screen. Data for the mec2-1 strain (AID 157). To be noted: S. cerevisiae mec2-1 strain, at 50.0 µM, active compounds read high. The gist of the method:
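Test agents were screened against the mec2-1 yeast strain, with defined DNA repair or cell cycle alteration. Growth was scored as inhibition against vehicle-only controls.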

Assay [3] can be described thus: NCI Yeast Anticancer Drug Screen. Data for the sgs1 mgt1 strain (AID 161).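 Further: 0% = growth of cultures given vehicle only.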 The note with it: S. cerevisiae sgs1 mgt1 strain, at 50.0 µM, active compounds read high. A digest of the protocol:
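Genetically altered yeast, compound exposure, growth inhibition relative to vehicle.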

Assay [4] can be described thus: NCI Yeast Anticancer Drug Screen. Data for the cln2 rad14 strain (AID 165).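 Further: 0% = growth equal to vehicle treated cultures.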 The note with it: S. cerevisiae cln2 rad14 strain, at 50.0 µM, active compounds read high. A digest of the protocol: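 Growth of compound-exposed yeast (cln2 rad14 genotype) measured and expressed as inhibition relative to vehicle.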
The nature of assay [5]: NCI Yeast Anticancer Drug Screen. Data for the bub3 strain (AID 167). To be noted: S. cerevisiae bub3 mutant strain, at 50.0 µM, active compounds read high. A digest of the protocol:
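Growth of a checkpoint-deficient yeast mutant is measured after compound exposure. Values represent inhibition relative to vehicle.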

Assay [6] can be described thus: NCI Yeast Anticancer Drug Screen. Data for the mlh1 rad18 strain (AID 175). The note with it: S. cerevisiae mlh1 rad18 strain growth inhibition; at 50.0 µM; active compounds read high. The gist of the method:
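In this whole-cell yeast screen, a strain with altered DNA damage repair is challenged with compound, and its growth is measured against matched vehicle-treated controls.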

Compounds without any hit were thinned out: in the full panel of roughly 79,000, 15% have a hit. Unmarked numbers belong to inactive results. Active and inactive are the calls of the source. No stated cut-off is given here; in the data, active means growth inhibition above about 70%; inactive means the rest. Where a SMILES comes first, the peptide text is derived from it. The star is where a group is joined. Cbz = O=C(OCc1ccccc1)*

In the case of `C=CCn1c(SC)nc2c(c1=O)CCCC2`, the growth inhibition in assay [1] was -34.5%; in assay [2], -13.4%; in assay [3], -5.4%; in assay [4], -14.3%; in assay [5] it was 7.55%; in assay [6] it was -10.2%.

With `CCC(=O)Oc1c(C(C)C)cccc1C(C)(C)C`, the growth inhibition in assay [1] was -22%; in assay [2] it was -31.6%; in assay [3], -19.7%; in assay [4], -8%; in assay [5], -31.4%; in assay [6] it was -14.8%.

In the case of `CC(c1ccc2ccc3cccc4ccc1c2c34)C(C(=O)O)C(=O)O` (stereo unspecified), the growth inhibition was -0.85% in assay [1]; -15.8% in assay [2]; 8.6% in assay [3]; -7.15% in assay [4]; 0.75% in assay [5]; 5.7% in assay [6].

Turning to `O=C1c2ccccc2C(=O)c2c1ccc1c2[nH]c2ccccc21`, the growth inhibition was 2.15% in assay [1]; -4.8% in assay [2]; 3.75% in assay [3]; -67.2% in assay [4]; 0.8% in assay [5]; -4.85% in assay [6].

As for `N#CC(C#N)=C1c2ccccc2Sc2ccccc21`, the growth inhibition was -18.6% in assay [1]; -0.35% in assay [2]; -2.05% in assay [3]; -21.3% in assay [4]; -11.5% in assay [5]; -22.2% in assay [6].

In the case of `O=C(O)C(CO)NC(=O)C1CCCN1C(=O)OCc1ccccc1` (stereo not drawn) (Cbz-Pro-Ser-OH; configuration not given here), the growth inhibition was -1.95% in assay [1]; -17.8% in assay [2]; -5.7% in assay [3]; -1% in assay [4]; -4.75% in assay [5]; -18% in assay [6].

For `CCOCCOC(=O)C(C)OC(=O)/C(=C/C(=O)O)CCOCC` (stereo unspecified), the growth inhibition in assay [1] is -1%; in assay [2], -18.4%; in assay [3], -9.75%; in assay [4], -0.2%; in assay [5] it was -1.6%; in assay [6], 8.85%.

Turning to `COC(=O)C(C(=O)C(=O)Nc1ccc([N+](=O)[O-])cc1[N+](=O)[O-])c1nc2ccc(Cl)cc2[nH]c1=O` (stereo unspecified), the growth inhibition was 10.2% in assay [1]; 10.6% in assay [2]; 39% in assay [3]; 20.2% in assay [4]; 12.5% in assay [5]; 25.5% in assay [6].

In the case of `c1ccc(-c2csnn2)cc1`, the growth inhibition in assay [1] was -8.6%; in assay [2], -12.2%; in assay [3], -4.05%; in assay [4], -17.8%; in assay [5] it was -13.4%; in assay [6], -11.8%.

For `CCN(CC)CCCCCOC(=O)c1cccc(N)c1`, the growth inhibition was -5.8% in assay [1]; 0.35% in assay [2]; -16.6% in assay [3]; -45.9% in assay [4]; 27.2% in assay [5]; -10.1% in assay [6].

Turning to `Cc1cc(N=Nc2c(O)c3ccccc3[nH]c2=O)ccc1N=Nc1ccc(C(=O)O)cc1`, the growth inhibition in assay [1] was 1.65%; in assay [2], -9.15%; in assay [3], 3.5%; in assay [4], 1.1%; in assay [5], -14.1%; in assay [6] it was -8.05%.

Consider `O=C1NC(Nc2ccccc2)=NC(C(F)(F)F)(C(F)(F)F)N1`, for which the growth inhibition in assay [1] is -1.5%; in assay [2], 1.1%; in assay [3] it was 36%; in assay [4], 32.5%; in assay [5] it was 39.6%; in assay [6], -8%.

With `O=C1C(=O)C(c2ccccc2)(c2ccccc2)C(=O)N1c1ccccc1`, the growth inhibition was 29.6% in assay [1]; 13.2% in assay [2]; 0.9% in assay [3]; 49.6% in assay [4]; 16.4% in assay [5]; -6.7% in assay [6].

For the molecule `N=C(c1ccc2ccccc2c1)c1ccccc1Cc1ccccc1`, the growth inhibition in assay [1] was 17.2%; in assay [2], -24.2%; in assay [3], 6.15%; in assay [4] it was -52.5%; in assay [5], 9.35%; in assay [6], 24.2%.

As to `C/C(=N\NS(=O)(=O)c1ccccc1)c1ccccc1`, the growth inhibition in assay [1] was 5.95%; in assay [2] it was 3.4%; in assay [3], 3.5%; in assay [4], 28.6%; in assay [5], 1.1%; in assay [6], 20.5%.

Regarding `Nc1cc2c(cc1/C=C1\CCNC1=O)OCO2`, the growth inhibition in assay [1] was -5.65%; in assay [2], -12.1%; in assay [3], -22.2%; in assay [4], -6.6%; in assay [5], -11.8%; in assay [6] it was -4.85%.

On to `Cc1cccc(-n2c(-c3ccccc3)cs/c2=N\N=C2/CSC(=O)N2Cc2ccccc2)c1`, for which the growth inhibition was -2.95% in assay [1]; -21.9% in assay [2]; 22.8% in assay [3]; -41.8% in assay [4]; 2.45% in assay [5]; -27.8% in assay [6].

Take `Nc1ccc(/C=C/C(=O)O)cc1`: the growth inhibition in assay [1] is -9.1%; in assay [2] it was -6%; in assay [3], 11.6%; in assay [4], 10.8%; in assay [5], 2.55%; in assay [6], 9.95%.

Take `CN(C)N=Nc1ccc(Cl)cc1`: the growth inhibition was -5.15% in assay [1]; 21.9% in assay [2]; 16.6% in assay [3]; -56.6% in assay [4]; 35% in assay [5]; 8.3% in assay [6].

On to `CN(CO)N=Nc1ccc(C(F)(F)F)cc1`, for which the growth inhibition is -6.05% in assay [1]; -0.65% in assay [2]; -10% in assay [3]; -14.2% in assay [4]; 13.2% in assay [5]; 19.8% in assay [6].

With `CCCCCC(C/C=N/N(C)C)C(O)(C(F)(F)F)C(F)(F)F` (stereo unspecified), the growth inhibition in assay [1] was 1.35%; in assay [2], 2.1%; in assay [3], -5.15%; in assay [4] it was -5.15%; in assay [5], 15.4%; in assay [6], 73.2% (active).
